In this assay the target is T1, VCPIP1 (UniProt Q96JH7).
T1 sequence (whole entry): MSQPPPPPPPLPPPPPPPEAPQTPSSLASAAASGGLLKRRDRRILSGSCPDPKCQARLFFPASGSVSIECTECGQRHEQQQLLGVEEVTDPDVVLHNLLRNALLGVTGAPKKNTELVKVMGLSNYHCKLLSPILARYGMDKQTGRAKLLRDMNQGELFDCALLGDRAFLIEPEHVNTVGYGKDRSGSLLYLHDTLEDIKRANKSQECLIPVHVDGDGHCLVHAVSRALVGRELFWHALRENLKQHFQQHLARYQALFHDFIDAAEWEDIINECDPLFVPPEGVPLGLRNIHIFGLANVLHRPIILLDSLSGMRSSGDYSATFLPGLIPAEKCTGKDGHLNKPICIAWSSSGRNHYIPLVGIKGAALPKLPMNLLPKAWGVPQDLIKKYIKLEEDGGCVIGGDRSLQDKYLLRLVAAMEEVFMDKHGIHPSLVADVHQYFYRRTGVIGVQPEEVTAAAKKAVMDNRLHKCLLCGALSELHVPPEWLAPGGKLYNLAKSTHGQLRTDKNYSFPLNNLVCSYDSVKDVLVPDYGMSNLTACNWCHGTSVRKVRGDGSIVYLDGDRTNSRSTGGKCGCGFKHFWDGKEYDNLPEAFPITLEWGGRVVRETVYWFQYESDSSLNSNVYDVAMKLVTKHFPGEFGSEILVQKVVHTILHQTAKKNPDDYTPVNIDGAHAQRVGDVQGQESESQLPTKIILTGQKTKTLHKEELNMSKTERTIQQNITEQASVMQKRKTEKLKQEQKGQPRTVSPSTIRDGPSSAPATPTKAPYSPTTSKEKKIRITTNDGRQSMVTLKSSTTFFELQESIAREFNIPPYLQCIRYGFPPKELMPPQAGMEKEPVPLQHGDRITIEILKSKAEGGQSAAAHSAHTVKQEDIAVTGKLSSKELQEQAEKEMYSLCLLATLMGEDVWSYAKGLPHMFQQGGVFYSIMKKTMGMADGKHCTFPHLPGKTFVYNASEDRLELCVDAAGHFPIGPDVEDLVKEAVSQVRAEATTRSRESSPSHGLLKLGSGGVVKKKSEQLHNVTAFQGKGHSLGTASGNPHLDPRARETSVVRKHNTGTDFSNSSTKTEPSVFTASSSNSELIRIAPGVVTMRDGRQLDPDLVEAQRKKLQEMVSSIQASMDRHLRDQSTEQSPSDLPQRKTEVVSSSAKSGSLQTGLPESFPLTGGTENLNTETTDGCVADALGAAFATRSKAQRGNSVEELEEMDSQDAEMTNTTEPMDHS
In words: log2 ratio of Biotin-Ahx-Ub-VS probe labelling (fragment/DMSO); higher = less target engagement (more negative = stronger competition), active = hit call of the paper (q ≤ 0.05, log2 ratio ≤ -1). Conditions: compound concentration: 200 uM; treatment time: 3 h. As for the experimental part:
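Competitive ABPP in HEK293T cell lysate. Lysates were treated with each chloroacetamide fragment at 200 µM for 3 h, then with Biotin-Ahx-Ub-VS (0.5 µM, 1 h), NeutrAvidin-enriched and analysed by diaPASEF LC-MS/MS. Protein LFQ was median-normalised; average log2 ratio is fragment/DMSO from an unpaired t-test (n=3 treated, n=44 DMSO). Hits: q ≤ 0.05, log2 ratio ≤ -1, unique peptides ≥ 2.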
For `CNC(=O)C1(NC(=O)CCl)CCCCC1`, the “log2 ratio of Biotin-Ahx-Ub-VS probe labelling” value (“log2 ratio” for short) was -0.262 (inactive). The value for `CCC1c2ccsc2CCN1C(=O)CCl` (stereo not given) was -0.892 (inactive). Regarding `CCC(NC(=O)CCl)c1ccc(Cl)cc1` (stereo not given), the “log2 ratio” value was -0.836 (inactive). `O=C(CCl)NCc1noc(C2CC2)n1`: the “log2 ratio” value is -0.61 (inactive). The value for `C[C@H]1CN(C(=O)CCl)CCN1C(=O)c1cnn(C)c1.Cl` was -0.157 (inactive). The value for `Cc1n[nH]c2c1CN(C(=O)CCl)CC2` was -1.02 (active).

`COc1ccc(C2CCCN2C(=O)CCl)c(OC)c1` (stereo not given): the “log2 ratio” value was -0.545 (inactive).

Turning to `O=C(CCl)Nc1cc(Cl)ccc1-n1cncn1`, the “log2 ratio” value was -1.26 (active). For `Cc1nc(-c2cccc(NC(=O)CCl)c2)cs1`, the “log2 ratio” value was -1.87 (active). Consider `O=C(CCl)N1CCC(c2nc3ccccc3o2)CC1`, for which the “log2 ratio” value was -2.76 (active). The value for `O=C(CCl)NC1CCN(C(=O)C2CCCCC2)CC1` was -0.826 (inactive). The value for `CC(O)CC1CCN(C(=O)CCl)CC1` (stereo not given) was -0.106 (inactive). Consider `Cl.Cn1nc2c(c1CNC(=O)CCl)CCCC2`, for which the “log2 ratio” value is -1.63 (active). The value for `CCN1C(=O)C2CN(C(=O)CCl)CCN2C1=O` (stereo not given) was 0.103 (inactive). The value for `Cc1ccc2nnc(CNC(=O)CCl)n2c1` was -1.34 (active).

`O=C(CCl)N[C@H]1CC[C@@H](CO)CC1`: the “log2 ratio” value is -1.4 (active). Under `COCC1C=CCCN1C(=O)CCl` (stereo not given) stands -0.426 (inactive); under `O=C(CCl)NCCc1ccc(F)cc1`, -0.91 (inactive); under `O=C(CCl)N(C1=CCCCC1)C1CC1`, -0.286 (inactive). The value for `O=C(CCl)NCCc1cccc2ccccc12` was -1.04 (active).

As to `O=C(CCl)N(Cc1ccsc1)C1CC1`, the “log2 ratio” value was -0.642 (inactive). The value for `O=C(CCl)NCCC1=CCCCC1` was -0.647 (inactive); that for `Cl.O=C(CN1CCN(C(=O)CCl)CC1)Nc1ccc(F)cc1` was -0.257 (inactive). The value for `CC1CN(c2ccc(NC(=O)CCl)cc2)CC(C)O1` (stereo not given) was -0.624 (inactive). The value for `CCCn1nccc1NC(=O)CCl` was -0.41 (inactive); that for `Cl.O=C(CCl)N1CCn2ncc(O)c2C1` was -0.764 (inactive). For `CC(C)n1nccc1NC(=O)CCl`, the “log2 ratio” value is -0.897 (inactive). The value for `CN(C)S(=O)(=O)c1ccccc1CNC(=O)CCl` was -1.15 (active). The value for `O=C(CCl)Nc1ccc(F)cc1Cl` was -1.05 (active); that for `Cl.Cn1c(CNC(=O)CCl)nc2cccnc21` was -0.977 (inactive). Under `CN1c2ccccc2C(NC(=O)CCl)CS1(=O)=O` (stereo not given) stands -2.14 (active); under `O=C(CCl)N1CCC(O)(Cc2ccc(F)cc2)C1` (stereo not given), -2.24 (active); under `COc1ccc(Cl)cc1NC(=O)CCl`, -1.52 (active).

Regarding `Cl.O=C(CCl)N1CCn2cncc2C1`, the “log2 ratio” value is -0.196 (inactive).

As for `CC(=O)Nc1ccc(NC(=O)CCl)cc1`, the “log2 ratio” value is -1.31 (active). Under `COc1cccc(CN(C)C(=O)CCl)c1` stands -0.854 (inactive); under `Cc1ccc(C)c(Oc2ccc(CNC(=O)CCl)cn2)c1.Cl`, -1.8 (active); under `NS(=O)(=O)c1ccc(Cl)c(NC(=O)CCl)c1`, -2.53 (active). Under `Cc1ccc(N2CCC(NC(=O)CCl)C2=O)cc1` (stereo not given) stands -2.9 (active); under `Cl.O=C(CCl)NC1(c2ncccn2)CCC1`, -0.136 (inactive).
